The list is not random: actives were taken first. Their share in the collection is about 12%.
HP1b binding inh – HP1-beta chromodomain-methylated histone interaction inhibition; P83916; AlphaScreen HP1-beta / biotin-H3K9me3 peptide binding; Potency, µM (top dose mostly 114 µM), usual class: inhibitors; 0.56% of 390,000 active; further: nearly all actives have a fitted effect of over 70% in size
Target sequence (P83916 whole entry, looked up): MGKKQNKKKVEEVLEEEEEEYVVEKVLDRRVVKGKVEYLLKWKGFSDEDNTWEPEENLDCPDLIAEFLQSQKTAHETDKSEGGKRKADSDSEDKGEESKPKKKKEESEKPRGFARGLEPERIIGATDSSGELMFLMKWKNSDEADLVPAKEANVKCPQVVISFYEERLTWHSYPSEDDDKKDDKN
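HP1-beta protein (50 nM final) preincubated 30 min at room temperature with biotinylated H3(1-18)K9me3 peptide (50 nM) in PBS pH 7.4, 0.01% Tween-20, then compound added for 30 min. AlphaScreen streptavidin donor/nickel chelate acceptor beads (10 ug/mL final), 30 min dark, luminescence read.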
JMJD2A Tudor inh – blocks the human JMJD2A Tudor domain; 4.4% of 390,000 active; Potency, µM (highest dose often 114 µM), usual class: inhibitors; AlphaScreen JMJD2A-Tudor / H3K4me3 peptide binding; further: nearly all actives have a fitted effect of over 50% in size
Sfp PPTase inh – blocks B. subtilis Sfp PPTase activity; Biochemical Sfp PPTase activity, qHTS; Q9F4F7; AID 1490; 3.5% of 310,000 active; Potency, µM, hits mostly inhibitors;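 further: the enzyme is Sfp with the accession as filed and its product quenches rhodamine fluorescence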
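Sfp 15 nM + cpd, 15 min RT; start w/ rhodamine-CoA 5 uM, BHQ-2-YbbR 12.5 uM (final); 50 mM Hepes pH 7.6, 10 mM MgCl2, 0.01% NP-40, 0.01% BSA; read 525/598 nm at 0 and 30 min.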
G9a block – G9a (human) methyltransferase inhibition | Potency, µM (highest dose often 102 µM), actives largely listed as inhibitors | 8.8% of 350,000 active | Q96KQ7 | G9a H3K9 monomethylation, AlphaScreen, 2 h; further: nearly all actives have a fitted effect of over 75% in size
Target sequence (Q96KQ7 913-1193 limits assumed): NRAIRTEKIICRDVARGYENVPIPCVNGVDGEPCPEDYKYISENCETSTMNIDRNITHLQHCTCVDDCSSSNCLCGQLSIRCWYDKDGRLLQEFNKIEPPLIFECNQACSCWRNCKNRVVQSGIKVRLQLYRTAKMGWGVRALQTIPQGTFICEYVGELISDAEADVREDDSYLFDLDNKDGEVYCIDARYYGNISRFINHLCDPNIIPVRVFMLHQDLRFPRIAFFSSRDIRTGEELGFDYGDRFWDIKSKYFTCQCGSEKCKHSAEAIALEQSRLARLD
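Step 1: enzyme (final 20 nM) with compound, 15 min RT. Step 2: substrate peptide 500 nM and SAM 20 uM, 2 h RT. Step 3: anti-H3K9me1 antibody and AlphaScreen beads, 10 min, then plate read.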
BAZ2B block – BAZ2B (human) inhibition | 4.4% of 360,000 active | AlphaScreen BAZ2B-H3K14Ac peptide displacement | Potency, µM (highest dose often 114 µM), usual class: inhibitors; further: nearly all actives have a fitted effect of over 60% in size
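Complex of BAZ2B and biotin-H3K14Ac (50 nM apiece) forms over 30 min at RT, then faces library compounds up to 110 uM for another 30 min; AlphaScreen beads added, 20 min dark incubation, luminescence read.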
Each line names hits and unclear results; the compound was inactive in the other large screens; ! = not confirmed by another sample. The call rests on the fitted dose curve; in most records, active means well fitted curve in the direction sought with a large enough effect; inconclusive means small, poorly fitted or top-dose-only effect, or another doubt; inactive means no such curve, though single readings can be large; an effect the other way counts as inactive or inconclusive.

CCOC(=O)C1=C(O)/C(=C/c2cc(OC)c(OC)c(OC)c2)N=C1C	Sfp PPTase inh 89.1µM
CCOc1ccc(C2C=C(c3ccc(C)cc3)Nc3ncnn32)cc1 (centres undefined)	G9a block 28.2µM (no result: HP1b binding inh, JMJD2A Tudor inh)
O=C(/C=C/c1ccco1)N1CCN(c2ccc(F)cc2)CC1	Sfp PPTase inh 18µM, G9a block inconclusive
O=C(c1cnc2ccccn2c1=O)N1CCc2ccccc21	none
COc1ccc(CC(C)N2CCN(Cc3ccccc3)CC2)c(OC)c1 (centres undefined)	JMJD2A Tudor inh inconclusive
N#C/C(=C/c1ccc(O)c(O)c1)c1nc2ccccc2[nH]1	HP1b binding inh inconclusive, JMJD2A Tudor inh 28µM, G9a block 11µM, BAZ2B block 7.9µM
CN1CCN(CC(O)COc2ccc(Cl)cc2)CC1 (centres undefined)	G9a block 56µM
CC(C)(NC(=O)c1cc(Cl)c2ccccc2c1O)C(=O)O	G9a block 32µM
O=C(CCc1nnc2ccc(N3CCCC3)nn12)Nc1ccc(F)c(F)c1	none
COC(=O)C1CC23C=CCN4CCC5(c6ccccc6NC15C2C)C43 (centres undefined)	JMJD2A Tudor inh inconclusive, G9a block 40µM
O=C(CNC1CCCCC1)Nc1ccc(S(=O)(=O)N2CCCCC2)cc1	G9a block inconclusive
Cc1cc(NC(=O)CCC(=O)N(CC(=O)NCC2CCCO2)c2cccc(C)c2C)no1 (centres undefined)	none
CCc1nn2cc(C(=O)c3cc(C)ccc3O)cnc2c1-c1ccc(F)cc1	JMJD2A Tudor inh inconclusive, G9a block 44.7µM, BAZ2B block inconclusive
Cc1cc(SCC(=O)Nc2ccccc2)nc(C)n1	none
CCOc1ccc(C2NC(=O)C(C#N)=C(S)N2c2cccc(C)c2)cc1OC (centres undefined)	Sfp PPTase inh inconclusive, G9a block inconclusive
CCOC(=O)C1=CC(OC(CC)CC)C(NC(C)=O)C(N)C1 (centres undefined)	none (no result: HP1b binding inh, JMJD2A Tudor inh, BAZ2B block)
CC(C)c1nnc(NC(=O)Cc2cccs2)s1	none
Cc1ccc(N2C(=O)c3ccccc3C2C(=O)c2ccc(O)cc2O)cc1 (centres undefined)	JMJD2A Tudor inh 79µM, Sfp PPTase inh inconclusive, G9a block inconclusive, BAZ2B block 28µM
O=C(Nc1sc2c(c1C(=O)O)CCC2)c1ccc(F)cc1	G9a block 39.8µM, BAZ2B block inconclusive
Cc1ccc(S(=O)(=O)c2nc(S(C)(=O)=O)sc2N2CCC(C(N)=O)CC2)cc1	none
Cc1cc(OCC(=O)N(Cc2ccc(N(C)C)cc2)CC2CCCO2)ccc1Cl (centres undefined)	HP1b binding inh inconclusive, JMJD2A Tudor inh 35µM, G9a block 13µM, BAZ2B block 28µM (no result: Sfp PPTase inh)
O=C(N=Nc1c(O)[nH]c2ccccc12)c1ccc2c(c1)OCO2	none
O=C1NC(=S)S/C1=C1\Sc2ccccc2N1CCCS(=O)(=O)O	HP1b binding inh inconclusive, Sfp PPTase inh 25.1µM, G9a block 10µM, BAZ2B block inconclusive
COc1ccc(C/C(O)=C(\C#N)c2nc3ccccc3s2)cc1	none
O=C(CNC(=O)c1cccs1)NCCN1CCC(Cc2ccccc2)CC1	none (no result: HP1b binding inh, JMJD2A Tudor inh)
O=[N+]([O-])c1ccc(SCCc2ccccn2)cc1	Sfp PPTase inh inconclusive, G9a block 13µM
COc1ccc(C(=O)Nc2c(Cl)cc(Cl)cc2C(=O)NCCN2CCOCC2)cc1	none
CCc1ccc(CN(Cc2ccco2)C(=O)c2cc(-c3ccc(Cl)cc3)on2)cc1	none (no result: Sfp PPTase inh)
Cc1sc2nc(CN3CCOCC3)nc(Oc3ccc(NC(=O)c4ccco4)cc3)c2c1C	Sfp PPTase inh 89µM!, G9a block 50µM!
O=C(CSc1nc2ccccc2n1Cc1ccc(F)cc1)N1CCN(c2ccc(F)cc2)CC1	none (no result: Sfp PPTase inh)
Cc1c(NC(=O)C(=O)/C=C(\O)c2ccc(Cl)cc2)c(=O)n(-c2ccccc2)n1C	JMJD2A Tudor inh 12.6µM, BAZ2B block inconclusive
CN1CCN(C(=O)CSc2nnc(COc3ccccc3)o2)CC1	G9a block 40µM
O=C(c1nc2ccccn2c1CNCCCn1ncc2ccccc21)N1CCCC1	none (no result: G9a block)
Cc1ccc2cc(C#N)c(N3CCCN(C(=O)C4CCCO4)CC3)nc2c1 (centres undefined)	none
CC(C)Sc1ncc(Cl)c(C(=O)N(Cc2ccc(N(C)C)cc2)C2CCS(=O)(=O)C2)n1 (centres undefined)	HP1b binding inh inconclusive, JMJD2A Tudor inh 56µM, G9a block inconclusive, BAZ2B block 45µM (no result: Sfp PPTase inh)
CN(C)c1ccc(/C=C2\C(=O)Nc3ccccc32)cc1	Sfp PPTase inh 56.2µM!, G9a block 14.1µM (no result: HP1b binding inh, JMJD2A Tudor inh, BAZ2B block)
O=C(CSc1nnc(-c2ccc(Br)o2)n1Cc1ccccc1)c1ccccc1F	JMJD2A Tudor inh inconclusive, Sfp PPTase inh 35.5µM, G9a block 4.47µM, BAZ2B block inconclusive
CCc1ccc(NC(=O)C2CCC(CNC(=O)[C@@H]3Cc4ccccc4CN3)CC2)cc1 (some centres undefined)	none
COc1ccc(S(=O)(=O)N2CCN(S(=O)(=O)c3ccc(OC)cc3)CC2)cc1	none (no result: HP1b binding inh, Sfp PPTase inh)
CNC(=O)c1sc(-c2ccc(Cl)cc2)nc1C	none
COc1cccc(NC(=O)CCN2CCN(c3ccccc3F)CC2)c1	none
Cc1cccc(C(=O)Nc2ccc(C(=O)/C=C/c3cccnc3)cc2)c1	JMJD2A Tudor inh inconclusive, G9a block inconclusive
O=C(C[N+]12CC[N+](CC(=O)c3ccc(F)cc3)(CC1)CC2)c1ccc(F)cc1	none
CN(C)S(=O)(=O)c1cccc(CNCC2COc3ccccc3O2)c1 (centres undefined)	HP1b binding inh 50.1µM, JMJD2A Tudor inh 17.8µM, BAZ2B block 31.6µM
Cc1ccc(CCC(=O)Nc2nccs2)o1	Sfp PPTase inh 79µM, BAZ2B block inconclusive
CC(C)N1CCc2c(sc(NC(=O)c3ccc(S(=O)(=O)N4CCOCC4)cc3)c2C#N)C1	G9a block 32µM
O=C(CSc1nc(=O)n2cc(Cl)ccc2n1)Nc1cccc2ccccc12	BAZ2B block inconclusive (no result: Sfp PPTase inh)
COC(=O)c1ccc2c(c1)C(C)(C)C(/C=C/c1ccccc1O)=[N+]2C	HP1b binding inh inconclusive, JMJD2A Tudor inh 56µM, Sfp PPTase inh 11µM, G9a block inconclusive, BAZ2B block 8.9µM
Cc1ccccc1S(=O)(=O)Cc1ccc(C(=O)NC2CCCC2)o1	none
COc1ccc(S(=O)(=O)N2CCCCCC2)cc1C(=O)NCCOc1ccc(C)cc1	none (no result: Sfp PPTase inh)
O=C(O)c1ccc2c(c1)C1C=CCC1C(c1ccncc1)N2 (centres undefined)	Sfp PPTase inh inconclusive, G9a block inconclusive, BAZ2B block 56µM
Cc1ccc(CN2C(=O)C(CC(C)C)Nc3ncnc(N4CCN(c5ccccn5)CC4)c32)cc1 (centres undefined)	JMJD2A Tudor inh 79µM, G9a block inconclusive, BAZ2B block inconclusive (no result: Sfp PPTase inh)
CCCc1nc2ccccc2c(C(=O)N(CC)CC(=O)NCc2cccs2)c1CC	G9a block 35µM (no result: Sfp PPTase inh)
N#CCCN1CCN(CCC#N)C1=S	none (no result: Sfp PPTase inh, G9a block, BAZ2B block)
Cc1ccc(C)c(SCC(=O)OCC(=O)NCc2ccccc2)c1	none
Cc1ccc(NC(=O)c2cccc(N3CCCS3(=O)=O)c2)cc1C	none (no result: Sfp PPTase inh)
O=C(COC(=O)C1CCN(S(=O)(=O)c2cccs2)CC1)c1cc2ccccc2o1	G9a block 8.9µM
CC(C)CN1CCC(C(=O)N2CCN(c3ccccc3F)CC2)CC1	HP1b binding inh inconclusive, JMJD2A Tudor inh 22µM, G9a block 10µM, BAZ2B block inconclusive
O=C(NCCCn1ccnc1)C(=O)NCC1OCCN1S(=O)(=O)c1ccccc1 (centres undefined)	JMJD2A Tudor inh inconclusive, BAZ2B block 22µM

Screens from PubChem.
